A selection: hits, their analogues and other compounds. The true share with any hit is near 12%.
PLK1 PBD inh: blocks phosphopeptide binding to human PLK1 polo-box domain; Potency, µM, for inactives: max response, negative = inhibition, usual class: inhibitors; AID 720504; hit rate 2.8% among 360,000; Plk1 PBD binding of FITC phosphopeptide, fluorescence polarization; P53350; further: series mostly up to about 57 µM; nearly all actives have a fitted effect of over 65% in size
RORgamma inh: blocks mouse ROR gamma transcriptional activity. Potency, µM (highest dose often 53.6 µM), inactives show at the top dose activity change, negative = inhibition, actives largely listed as inhibitors. AID 2551. Drosophila S2 Gal4-RORgamma UAS-luciferase reporter, 20 h. hit rate 5.4% among 310,000. P51450; further: nearly all actives have a fitted effect of over 60% in size
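Luminescence from a UAS-regulated Photinus luciferase reporter in stably transfected Drosophila Schneider cells is measured; decreased signal marks ROR gamma inhibition. Fusion expression is induced by 700 uM copper sulfate for 20 hr.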
ALDH1A1 block: ALDH1A1 (human) enzyme inhibition. Potency, µM (highest dose often 75.3 µM), inactives show at the highest dose activity, negative = inhibition, most hits filed as inhibitors. Purified ALDH1A1, NADH fluorescence, propionaldehyde substrate. P00352. AID 1030. hit rate 7.3% among 220,000; active means well fitted inhibition curve with a large enough effect, not every such curve was filed as active; inconclusive means small, poorly fitted or top-dose-only effect, or another doubt; inactive means no such curve, though single readings can be large or run the other way;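 further: plate controls were no enzyme wells and a reference inhibitor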
Target sequence (P00352 whole entry, looked up): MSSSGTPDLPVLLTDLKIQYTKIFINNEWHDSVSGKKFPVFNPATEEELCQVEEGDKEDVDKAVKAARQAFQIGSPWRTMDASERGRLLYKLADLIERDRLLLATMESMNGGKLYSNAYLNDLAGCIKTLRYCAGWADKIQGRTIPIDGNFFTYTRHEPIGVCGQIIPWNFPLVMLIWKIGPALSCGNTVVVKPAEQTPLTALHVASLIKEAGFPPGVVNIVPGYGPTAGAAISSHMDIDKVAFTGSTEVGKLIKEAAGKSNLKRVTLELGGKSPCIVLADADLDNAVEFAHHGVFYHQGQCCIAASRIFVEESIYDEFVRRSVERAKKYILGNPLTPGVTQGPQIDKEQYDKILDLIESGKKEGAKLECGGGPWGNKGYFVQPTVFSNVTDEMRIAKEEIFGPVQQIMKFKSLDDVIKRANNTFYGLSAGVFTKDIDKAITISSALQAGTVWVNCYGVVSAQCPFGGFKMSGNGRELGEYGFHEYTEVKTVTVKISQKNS
VP16 counter: Gal4-VP16 reporter inhibition counter-screen. Drosophila S2 Gal4-VP16 UAS-luciferase, luminescence, 20 h. Potency, µM (doses to about 53.6 µM), without a hit: top-dose activity, negative = inhibition, usual class: inhibitors. hit rate 3.5% among 310,000;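 further: Gal4-VP16 expression switched on by copper sulfate through the metallothionein promoter; nearly all actives have a fitted effect of over 50% in size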
Sfp PPTase inh: blocks B. subtilis Sfp PPTase activity | Biochemical Sfp PPTase activity, qHTS | AID 1490 | Potency, µM, inactives show largest response in the series, negative = inhibition, hits mostly inhibitors | Q9F4F7 | hit rate 3.5% among 310,000;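 further: the enzyme is Sfp with the accession as filed and its product quenches rhodamine fluorescence; 0% = enzyme reaction without inhibitor and -100% = no enzyme wells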
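Reaction rates are the 30-min fluorescence difference (ex 525, em 598 nm) in wells containing 15 nM Sfp, 5 uM rhodamine-CoA and 12.5 uM BHQ-2-YbbR at pH 7.6 with 10 mM MgCl2.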
* = called active by the depositor; ? = inconclusive; . = no result shown; [ ] = another dose, or the depositor's remark. Unless noted, the call rests on the fitted dose curve; in most records, active means well fitted curve in the direction sought with a large enough effect; inconclusive means small, poorly fitted or top-dose-only effect, or another doubt; inactive means no such curve, though single readings can be large; an effect the other way counts as inactive or inconclusive. Unless noted, on the % scale 0 is the no-effect control and ±100 the full control effect; potency means the concentration at half of the fitted maximal effect.

SMILES	PLK1 PBD inh	RORgamma inh	ALDH1A1 block	VP16 counter	Sfp PPTase inh
CCOC(=O)c1sc(=S)n(-c2ccc(C)cc2)c1N	10.6µM*	27.6%	14.1µM*	22.8%	39.8µM*
O=C(NCc1ccco1)c1ccc2ccccc2c1	-10.7%	?	0.9%	10µM*	-22.8%
COc1ccccc1CNCCS(=O)(=O)NCc1ccccc1OC	-11.2%	.	.	.	.
Cc1cccc2c1ncc1c(=O)n(-c3ccccc3)[nH]c12	0.0%	-18.2%	.	-6.5%	1.8%
COc1ccccc1-c1nc(S(=O)(=O)c2ccccc2)c(N2CCOCC2)o1	-12.8%	-18.3%	.	-1.4%	-20.2%
Cc1ccc(NC(=O)c2ccc(S(=O)(=O)N3CCC(C)CC3)cc2)cc1	-0.4%	-24.5%	-1.9%	-25.5%	14.5%
COc1ccc(-c2nc3oc4cc(OC)ccc4c(=O)c3c(=O)n2Cc2ccco2)cc1	-16.6%	-23.5%	?	-2.8%[0.365 µM]	25.1µM*
COc1ccc(CN2CCN(C(=O)c3cccc4ccccc34)CC2)cc1OC	-14.0%	8.3%	.	0.1%	?
O=C(O)CCn1cc(/C=C2\NC(=S)N(c3ccccc3)C2=O)c(-c2ccc(Br)cc2)n1	-13.3%	6.2%	-6.3%	-1.9%	11.9%
Cc1nnc(NC(=O)CSc2ccccc2N)s1	-21.6%	-10.0%	.	-5.6%	-13.2%
Cc1ccc(CN(CC2CCCO2)C(=O)CN2C(=O)C(C(C)C)Oc3ccccc32)o1 (stereo not drawn)	?	-1.1%[10 µM]	-11.7%	5.7%	44.7µM*
O=c1c(Cl)cc(Cl)nn1-c1ccccc1	-4.0%	14.1µM*	31.6µM*	?	9.5%
CC1(C)OC(=O)C(=NNc2ccc(C(=O)O)cc2)C(=O)O1	-1.6%	-29.8%	.	1.4%	-7.6%
c1cncc(CN2CCN(c3cc(-c4cnc5ccccc5c4)nc4ccnn34)CC2)c1	-7.3%	.	.	.	.
CCOC(=O)c1sc(NC(=O)CCN2CCN(CC)CC2)c(C(=O)OCC)c1C	-2.6%	?	10µM*	?	2.0%
O=C(CCN1CCCCCC1)Nc1cccc(Cl)c1	3.2%	-7.4%	-0.2%	-0.3%	5.1%
Cc1noc(C)c1-c1cc(NCc2cccs2)ncn1	.	-20.4%	-4.7%	13.2%	26.2%
O=S(=O)(c1ccc(Cl)c(NC(=S)Nc2ccccc2N2CCOCC2)c1)N1CCOCC1	-10.4%	?	20µM*	-7.1%	?
Cc1ccc(OCC(=O)Nc2ccc([N+](=O)[O-])cc2)cc1	-1.8%	1.2%	8.8%	-12.5%	8.0%
COc1cccc(Cn2cnc(-c3ccccc3OC)c2C2CC2)c1	-14.1%	.	.	.	.
N#Cc1c(NC(=S)NC(=O)c2ccccc2)sc2c1CCN(CCc1ccccc1)C2	.	-13.0%	17.8µM*	?	56.2µM*
Cc1ccc(NC(=O)CN(C)C(=O)CSc2nncn2C)cc1	-0.6%	3.1%	1.0%	-3.0%	-0.3%
CCc1ccc(N2CC(C(=O)N3CCN(S(=O)(=O)c4cccc(F)c4)CC3)CC2=O)cc1 (stereo not drawn)	-9.6%	.	.	.	.
C/C(=N\NC(=O)CC#N)C1COc2ccccc2O1 (stereo not drawn)	21.2µM*	-5.7%	5.1%	-2.9%	15.5%
CCOc1ccccc1OCCCCCc1c(C)n[nH]c1C	0.7%	?	8.7%	?	6.6%
SMILES	PLK1 PBD inh	RORgamma inh	ALDH1A1 block	VP16 counter	Sfp PPTase inh
Cc1ccc(NC(=S)NN2CCN(C)CC2)c(C)c1	-10.0%	-23.0%	0.0%	4.7%	1.3%
COc1ccc(C(=O)C(=O)N2CCC(c3ccccc3)CC2)cn1	-13.1%	.	.	.	.
CCc1ccc(-n2c(=S)sc3c(=O)[nH]c(SCC(=O)NC4CCCCC4)nc32)cc1	-24.2%	.	.	.	.
CC(C)(C)c1cc(C(=O)Nc2cccnc2)cc(C(=O)Nc2cccnc2)c1	?	11.1%	.	-2.7%	4.2%
Cc1nn2c(nc1=O)NNC2(C)C(C)(C)C (stereo not drawn)	-12.9%	11.2µM*	1.9%	-13.8%	35.5µM*
Cc1ccc(C(=O)Oc2ccc(/C=C3\C(=N)N4N=C(N5CCOCC5)SC4=NC3=O)cc2)cc1	26.7µM*	?	.	12.6µM*	-22.8%
